# Several values for one entry are separate records, joined by “and”; a condition that tells them apart may be missing. Identical values can stand only once. Values without a mark were called inactive. Inconclusive results are not listed. Where a call stands in place of a potency, no number is given. Activity calls are given as the source filed them. Unless noted, calls follow the shape of the dose curve; as a rule, active = well fitted curve in the direction sought with a large enough effect; inconclusive = small, poorly fitted or top-dose-only effect, or another doubt; inactive = no such curve, though single readings can be large; an effect the other way counts as inactive or inconclusive.
# Key:
# [1] = molecular target: Mitogen-activated protein kinase 10 (Mus musculus) (UniProt Q61831); assay: JNK3 AlphaScreen Assay (AID 530; active = well fitted curve in either direction with a large enough effect, not every such curve was filed as active;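 also: kinase came from lysate of stimulated human HepG2 cells; signal reports phosphorylation of biotinylated GST-cJun 1-79 at Ser73 with 10 µM ATP; series mostly up to about 57 µM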)
# Procedure, shortened: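 Compound titrations were preincubated 15 minutes at room temperature with substrate, antibody and pre-activated JNK3-containing HepG2 lysate. Reactions were started with 10 uM ATP and stopped with EDTA-containing bead buffer for AlphaScreen detection.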
# [2] = molecular target: Cytochrome P450 3A4 (Homo sapiens) (UniProt P08684); assay: qHTS Assay for Inhibitors and Substrates of Cytochrome P450 3A4 (AID 884); also: nearly all actives have a fitted effect of over 50% in size; also: potency is read from the fitted curve at half-maximal effect
# Procedure, shortened: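 20 nM human CYP3A4 with 25 uM Luciferin-PPXE (at KM) in 200 mM KPO4, preincubated 10 min with compound; NADPH regeneration started a 60 min RT reaction. Luciferin detected by luminescence, normalized to 57 uM ketoconazole as full inhibition.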
# [3] = molecular target: Cytochrome P450 3A4 (Homo sapiens) (UniProt P08684); assay: qHTS Assay for Activators of Cytochrome P450 3A4 (AID 885); also: nearly all actives have a fitted effect of over 65% in size
# Procedure, shortened: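 Human CYP3A4 (20 nM) with Luciferin-PPXE at 25 uM (its KM) in 200 mM KPO4; 10 min compound preincubation, then NADPH regeneration and 60 min reaction at RT. Luciferin read by luminescence; normalized to 57 uM ketoconazole full inhibition.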
# [4] = molecular target: 3',5'-cyclic-AMP phosphodiesterase 4B (Homo sapiens) (UniProt Q07343); assay: qHTS Assay for Inhibitors of PDE-IV (AID 607; active = well fitted activation curve with a large enough effect in the main read-out, with a control signal flat, not every such curve was filed as active)
# Procedure, shortened: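 HEK293 ACTOne cells with CNG channel (1000/well), endogenous PDE4; membrane potential dye, compounds up to 22.9 uM final. Fluorescence Ex 535/Em 590; RO 20-1724 (100 uM final) as reference.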
# [5] = molecular target: DNA dC->dU-editing enzyme APOBEC-3G (Homo sapiens) (UniProt Q9HC16); assay: qHTS for inhibitors of Vif-A3G interactions: Validation (AID 588379)
# Procedure, shortened: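 HeLa cells stably expressing Vif and A3G-eYFP, 700 cells/well, incubated overnight at 37 deg C, then exposed to compound overnight at 37 deg C. Inhibition of Vif-mediated degradation read as increased yellow fluorescence (Ex 488/Em 500-530) by laser-scanning cytometry.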
# [6] = Cell Viability - LYMP2-001 (AID 921);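 also: potency is read from the fitted curve at half-maximal effect; cells exposed to compound for 24 h at 37 °C; nearly all actives have a fitted effect of over 70% in size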
# Procedure, shortened: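 CellTiter-Glo luminescence (intracellular ATP) after 24 hr compound exposure at 37 C, 2500 lymphoblastoid cells/well in complete medium. AC50 fitted with standard Hill equation; tetraoctylammonium bromide positive control.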
# [7] = MultiTox-Fluor Cytotoxicity Assay - LYMP1-002 - Live Cells (AID 955);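 also: potency is read from the fitted curve at half-maximal effect; cells exposed to compound for 16 hours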
# Procedure, shortened: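 Read-out is live-cell protease activity (cell-permeant GF-AFC substrate, fluorescence Ex/Em=405/510), where a decrease indicates acute toxicity. Human lymphoblastoid cells were treated 16 hours at 37 C in a concentration series, and AC50 values came from standard Hill modelling.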
# [8] = MultiTox-Fluor Cytotoxicity Assay - LYMP1-002 - Dead Cells (AID 960); also: potency is read from the fitted curve at half-maximal effect; nearly all actives have a fitted effect of over 60% in size
# Procedure, shortened: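 LYMP1-002 cells 2500/well; 5 hr 37 C pre-incubation; compound 16 hr 37 C; MultiTox-Fluor reagent 60 min RT; dead-cell fluor Ex/Em 485/520. Norm. to DMSO (0%) vs 15 uM tetraoctylammonium bromide (100%); Hill AC50.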
# [9] = molecular target: Estrogen receptor (Homo sapiens) (UniProt P03372); assay: qHTS assay for small molecule agonists of estrogen receptor alpha signaling (AID 588514; calls by dose curve; also: nearly all actives have a fitted effect of over 70% in size; also: potency is read from the fitted curve at half-maximal effect)
# Procedure, shortened: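 Cells were plated at 5000/well, incubated 4 hrs at 37 C, dosed with compound titration series, incubated 18 hrs at 37 C, loaded with CCF4 dye for 2 hrs at RT, then fluorescence was read.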
# [10] = molecular target: Bile acid receptor (Homo sapiens) (UniProt Q96RI1); assay: qHTS assay for small molecule agonists of farnesoid X receptor signaling (AID 588527; calls by dose curve; also: series mostly up to about 77 µM); details: HEK293T FXR-UAS-bla, beta-lactamase ratio, 16 h; activation: stronger effect = higher value
# Procedure, shortened: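 FXR-UAS-bla HEK293T cells (10% dialyzed FBS) preincubated 5-7 h at 37 C, then compounds at up to 92 uM for 16 h at 37 C. CCF4 beta-lactamase read-out after 2 h RT. Normalized to chenodeoxycholic acid (100 uM) and DMSO; Hill fit gave EC50 and efficacy.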
# [11] = molecular target: Glucocorticoid receptor (Homo sapiens) (UniProt P04150); assay: qHTS assay for small molecule antagonists of glucocorticoid receptor signaling (AID 588533; active = well fitted inhibition curve with a large enough effect in the signal ratio, with a control signal flat, not every such curve was filed as active; the % refers to the signal ratio;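 also: cells stimulated with 2 nM dexamethasone as agonist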; also: potency is read from the fitted curve at half-maximal effect)
# Procedure, shortened: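 Antagonist-mode qHTS: compound titrations added to GRE-bla HeLa cells, then dexamethasone 2 nM final; 18 h, 37 C. CCF4 FRET fluorescence normalized to dexamethasone and DMSO; IC50 from Hill fit.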
# [12] = qHTS assay for small molecule agonists of the antioxidant response element (ARE) signaling pathway (AID 651741; active = well fitted activation curve with a large enough effect in the signal ratio; the % refers to the signal ratio; also: potency is read from the fitted curve at half-maximal effect)
# Procedure, shortened: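 Quantitative HTS in HepG2 cells stably expressing an ARE-beta-lactamase reporter; 16 h compound exposure at 37 C, followed by 2 h room-temperature incubation with LiveBLAzer B/G FRET substrate and fluorescence measurement.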
# [13] = molecular target: Bile acid receptor (Homo sapiens) (UniProt Q96RI1); assay: qHTS assay for small molecule antagonists of farnesoid X receptor signaling (AID 588526; calls by dose curve)
# Procedure, shortened: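 Beta-lactamase reporter antagonist mode: HEK293T FXR-UAS-bla cells, titrated compound, CDCA stimulation, 16 h 37 C, CCF4 dye 2 h RT. Data normalized to CDCA 50 uM and DMSO; Hill-fit IC50.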
# [14] = molecular target: Glucocorticoid receptor (Homo sapiens) (UniProt P04150); assay: qHTS assay for small molecule agonists of glucocorticoid receptor signaling (AID 588532; active = well fitted curve in the direction sought with a large enough effect in the signal ratio, with a control signal flat; the % refers to the signal ratio); details: HeLa MMTV-bla, beta-lactamase ratio, agonist, 18 h; activation: stronger effect = higher value, percent of dexamethasone control, DMSO zero
# Procedure, shortened: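 Using MMTV-bla HeLa cells in medium with 1% stripped FBS and 25 mM HEPES, compounds were titrated and incubated overnight-length (18 h). Beta-lactamase cleavage of CCF4 was quantified by dual-emission fluorescence.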
# [15] = molecular target: Peroxisome proliferator-activated receptor delta (Homo sapiens) (UniProt Q03181); assay: qHTS assay for small molecule antagonists of peroxisome proliferator-activated receptor delta signaling (AID 588535; active = well fitted inhibition curve with a large enough effect in the signal ratio, with a control signal flat, not every such curve was filed as active; the % refers to the signal ratio)
# Procedure, shortened: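 HEK293T PPAR-delta-UAS-bla cells, 4000/well, 2% charcoal/dextran FBS; 5 h 37 C; cpd titration; 18 h 37 C; CCF4 2 h RT; FI 460/530 nm; Hill fit → IC50, efficacy.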
# [16] = molecular target: Thyroid hormone receptor beta (Homo sapiens) (UniProt P10828); assay: qHTS assay for small molecule antagonists of thyroid hormone receptor beta signaling (AID 588547; active = well fitted inhibition curve with a large enough effect in the signal ratio, with a control signal flat, not every such curve was filed as active; the % refers to the signal ratio;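 also: cells stimulated with 0.4 nM T3 agonist during compound exposure; series mostly up to about 77 µM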); details: TR-UAS-bla HEK293, beta-lactamase ratio, antagonist mode, 18 h
# Procedure, shortened: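 Inhibition of T3-driven (0.4nM final) beta-lactamase reporter activity was measured over 0.59 nM to 92 uM compound after 18 h at 37 C. The cells were GripTite HEK293 TR-UAS-bla in charcoal/dextran-stripped serum, with CCF4 ratio read-out and IC50 from Hill fits.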
# [17] = qHTS assay for small molecule activators of the nuclear factor-kappa B (NF-kB) signaling pathway (AID 651749; active = well fitted activation curve with a large enough effect in the signal ratio; the % refers to the signal ratio; also: series mostly up to about 77 µM); details: NF-kB-bla ME-180 cells, beta-lactamase FRET ratio, 16 h; activation: stronger effect = higher value
# Procedure, shortened: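 Readout: beta-lactamase reporter driven by an NF-kB response element, detected fluorescently as loss of FRET. Cells were the ME-180 line, treated 16 hr at 37C with pin-transferred compound.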
# Cytochrome P450 3A4 (Homo sapiens), sequence (P08684 whole entry, looked up): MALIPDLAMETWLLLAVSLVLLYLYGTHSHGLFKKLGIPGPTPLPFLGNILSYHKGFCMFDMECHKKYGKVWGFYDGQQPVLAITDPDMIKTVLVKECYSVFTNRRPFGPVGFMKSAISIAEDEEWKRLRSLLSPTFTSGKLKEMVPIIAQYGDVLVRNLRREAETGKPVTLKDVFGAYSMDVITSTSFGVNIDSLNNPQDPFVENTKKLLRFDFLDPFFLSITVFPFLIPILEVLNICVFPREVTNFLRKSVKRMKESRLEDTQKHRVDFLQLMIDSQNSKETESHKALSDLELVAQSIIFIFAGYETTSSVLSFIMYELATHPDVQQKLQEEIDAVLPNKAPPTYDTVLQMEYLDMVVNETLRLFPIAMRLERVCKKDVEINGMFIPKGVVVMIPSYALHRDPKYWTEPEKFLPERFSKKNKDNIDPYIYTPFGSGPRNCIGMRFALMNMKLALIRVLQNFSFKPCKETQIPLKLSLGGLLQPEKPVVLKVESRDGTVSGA
# Glucocorticoid receptor (Homo sapiens), sequence (P04150 whole entry, looked up): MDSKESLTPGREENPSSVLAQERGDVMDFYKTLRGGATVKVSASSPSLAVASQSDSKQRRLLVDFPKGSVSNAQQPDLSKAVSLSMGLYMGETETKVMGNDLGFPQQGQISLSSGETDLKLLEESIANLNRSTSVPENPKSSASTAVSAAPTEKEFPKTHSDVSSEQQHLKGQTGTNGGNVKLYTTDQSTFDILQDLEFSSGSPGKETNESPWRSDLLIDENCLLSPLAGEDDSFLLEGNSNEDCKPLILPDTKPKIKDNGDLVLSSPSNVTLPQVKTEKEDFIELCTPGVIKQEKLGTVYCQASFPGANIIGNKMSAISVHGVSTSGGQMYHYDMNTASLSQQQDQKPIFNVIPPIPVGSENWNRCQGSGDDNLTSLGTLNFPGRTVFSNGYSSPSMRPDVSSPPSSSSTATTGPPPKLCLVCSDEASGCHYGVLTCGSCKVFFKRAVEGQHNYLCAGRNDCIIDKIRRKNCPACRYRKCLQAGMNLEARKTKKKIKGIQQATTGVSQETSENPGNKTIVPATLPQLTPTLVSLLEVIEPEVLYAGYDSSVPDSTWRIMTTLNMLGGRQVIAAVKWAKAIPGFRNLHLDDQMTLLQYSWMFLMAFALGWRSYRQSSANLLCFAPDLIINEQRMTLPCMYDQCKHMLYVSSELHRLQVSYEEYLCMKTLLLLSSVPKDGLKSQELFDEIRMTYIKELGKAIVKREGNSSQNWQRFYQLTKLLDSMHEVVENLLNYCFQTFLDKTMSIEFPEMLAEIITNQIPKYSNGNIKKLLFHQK
# DNA dC->dU-editing enzyme APOBEC-3G (Homo sapiens), sequence (Q9HC16 whole entry, looked up): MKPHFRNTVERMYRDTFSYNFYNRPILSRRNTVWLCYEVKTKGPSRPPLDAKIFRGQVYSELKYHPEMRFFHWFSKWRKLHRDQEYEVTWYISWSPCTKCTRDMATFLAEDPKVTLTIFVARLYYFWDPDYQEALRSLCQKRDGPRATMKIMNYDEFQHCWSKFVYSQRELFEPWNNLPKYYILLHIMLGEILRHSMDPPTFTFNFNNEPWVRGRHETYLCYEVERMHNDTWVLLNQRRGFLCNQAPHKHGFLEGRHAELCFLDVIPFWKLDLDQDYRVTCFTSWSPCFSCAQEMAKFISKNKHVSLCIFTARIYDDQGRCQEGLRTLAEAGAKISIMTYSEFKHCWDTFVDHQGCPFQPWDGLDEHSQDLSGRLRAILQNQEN
# 3',5'-cyclic-AMP phosphodiesterase 4B (Homo sapiens), sequence (Q07343 whole entry, looked up): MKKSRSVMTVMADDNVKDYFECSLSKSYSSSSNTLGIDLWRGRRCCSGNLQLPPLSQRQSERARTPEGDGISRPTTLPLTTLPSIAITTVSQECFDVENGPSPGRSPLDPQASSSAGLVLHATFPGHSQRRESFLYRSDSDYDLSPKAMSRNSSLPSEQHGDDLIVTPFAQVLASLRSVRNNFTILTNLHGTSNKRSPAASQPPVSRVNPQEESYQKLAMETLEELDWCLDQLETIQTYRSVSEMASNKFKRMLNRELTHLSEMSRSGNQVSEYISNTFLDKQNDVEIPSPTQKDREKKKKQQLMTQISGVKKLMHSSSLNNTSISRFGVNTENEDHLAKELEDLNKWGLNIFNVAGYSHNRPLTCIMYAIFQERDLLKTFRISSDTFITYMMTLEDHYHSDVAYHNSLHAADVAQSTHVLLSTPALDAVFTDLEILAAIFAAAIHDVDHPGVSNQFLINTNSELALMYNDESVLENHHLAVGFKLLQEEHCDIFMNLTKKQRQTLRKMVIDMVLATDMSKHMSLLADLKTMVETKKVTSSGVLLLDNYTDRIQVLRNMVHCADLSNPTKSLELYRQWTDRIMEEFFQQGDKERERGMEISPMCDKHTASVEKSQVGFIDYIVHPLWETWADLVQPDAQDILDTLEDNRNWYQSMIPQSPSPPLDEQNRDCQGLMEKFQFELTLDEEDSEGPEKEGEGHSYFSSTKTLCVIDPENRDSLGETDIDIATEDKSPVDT
# Estrogen receptor (Homo sapiens), sequence (P03372 whole entry, looked up): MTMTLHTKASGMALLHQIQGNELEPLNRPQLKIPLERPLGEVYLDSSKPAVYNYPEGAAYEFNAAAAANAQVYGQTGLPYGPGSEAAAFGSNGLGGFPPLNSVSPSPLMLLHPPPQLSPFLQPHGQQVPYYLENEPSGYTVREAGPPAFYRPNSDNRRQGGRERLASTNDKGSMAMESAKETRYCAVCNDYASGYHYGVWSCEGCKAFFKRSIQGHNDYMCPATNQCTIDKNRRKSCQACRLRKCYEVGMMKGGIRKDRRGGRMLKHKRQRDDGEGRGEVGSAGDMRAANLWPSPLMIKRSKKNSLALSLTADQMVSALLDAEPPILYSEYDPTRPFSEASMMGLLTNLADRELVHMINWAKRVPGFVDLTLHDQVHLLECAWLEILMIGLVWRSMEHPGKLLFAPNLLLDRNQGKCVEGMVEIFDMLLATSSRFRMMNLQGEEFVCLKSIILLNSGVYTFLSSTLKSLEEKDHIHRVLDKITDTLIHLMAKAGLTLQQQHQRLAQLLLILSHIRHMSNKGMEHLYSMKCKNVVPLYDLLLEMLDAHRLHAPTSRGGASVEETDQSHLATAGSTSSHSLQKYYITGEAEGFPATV
# Thyroid hormone receptor beta (Homo sapiens), sequence (P10828 whole entry, looked up): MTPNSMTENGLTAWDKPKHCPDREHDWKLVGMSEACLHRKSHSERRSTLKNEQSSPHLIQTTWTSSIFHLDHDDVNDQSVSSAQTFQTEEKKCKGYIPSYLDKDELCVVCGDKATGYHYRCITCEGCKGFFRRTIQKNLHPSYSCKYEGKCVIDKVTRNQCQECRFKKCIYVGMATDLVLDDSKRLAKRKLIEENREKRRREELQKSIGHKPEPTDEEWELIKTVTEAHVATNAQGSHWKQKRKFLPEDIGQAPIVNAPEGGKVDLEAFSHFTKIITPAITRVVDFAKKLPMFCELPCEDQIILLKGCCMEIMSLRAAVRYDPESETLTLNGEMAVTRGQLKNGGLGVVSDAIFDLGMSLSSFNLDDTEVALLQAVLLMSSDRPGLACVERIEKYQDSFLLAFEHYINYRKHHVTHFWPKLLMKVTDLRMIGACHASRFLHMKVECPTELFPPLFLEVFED
# Peroxisome proliferator-activated receptor delta (Homo sapiens), sequence (Q03181 whole entry, looked up): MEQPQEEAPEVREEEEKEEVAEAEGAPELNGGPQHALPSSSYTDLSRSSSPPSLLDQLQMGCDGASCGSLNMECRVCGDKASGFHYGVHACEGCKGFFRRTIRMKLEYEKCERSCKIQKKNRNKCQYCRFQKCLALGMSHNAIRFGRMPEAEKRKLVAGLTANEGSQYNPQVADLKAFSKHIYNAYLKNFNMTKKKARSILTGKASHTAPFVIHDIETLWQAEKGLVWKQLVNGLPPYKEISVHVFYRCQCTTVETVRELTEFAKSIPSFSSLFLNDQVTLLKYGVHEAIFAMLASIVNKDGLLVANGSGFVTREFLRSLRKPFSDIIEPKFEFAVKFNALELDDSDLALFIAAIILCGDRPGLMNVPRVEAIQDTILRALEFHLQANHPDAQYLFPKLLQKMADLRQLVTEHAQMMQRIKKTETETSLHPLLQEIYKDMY
# Bile acid receptor (Homo sapiens), sequence (Q96RI1 whole entry, looked up): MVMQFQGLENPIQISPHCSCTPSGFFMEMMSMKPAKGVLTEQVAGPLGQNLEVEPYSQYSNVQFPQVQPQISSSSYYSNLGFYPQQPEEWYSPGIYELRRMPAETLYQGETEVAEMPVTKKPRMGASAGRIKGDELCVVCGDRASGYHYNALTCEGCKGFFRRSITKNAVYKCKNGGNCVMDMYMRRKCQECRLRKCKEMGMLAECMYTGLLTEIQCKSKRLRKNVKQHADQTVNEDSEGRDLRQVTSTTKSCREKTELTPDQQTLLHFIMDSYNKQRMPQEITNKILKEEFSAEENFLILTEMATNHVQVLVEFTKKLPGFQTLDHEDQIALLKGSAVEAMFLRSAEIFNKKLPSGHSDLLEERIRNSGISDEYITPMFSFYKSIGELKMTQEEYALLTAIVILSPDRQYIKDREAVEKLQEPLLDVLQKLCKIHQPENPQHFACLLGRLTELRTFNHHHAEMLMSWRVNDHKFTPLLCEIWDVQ
compound,measurement,setting,value
CCCC/C=C/[C@@H](NP(=O)(c1ccccc1)c1ccccc1)c1ccccc1OC,outcome,[1],inactive
same,Potency,[2],6.31 µM (active)
same,Potency,[3],inactive
CNC(=O)[C@@H]1C[C@H]1[C@@H](NP(=O)(c1ccccc1)c1ccccc1)c1ccccc1,outcome,[1],inactive
same,outcome,[4],inactive
COc1ccc(CC2c3cc(OC)c(OC)cc3CCN2C)cc1OC (configuration not stated),Potency,[2],inactive
same,outcome,[5],inactive
COC(=O)[C@@H]1C[C@H]1[C@@H](NP(=O)(c1ccccc1)c1ccccc1)c1ccccc1,outcome,[1],inactive
same,outcome,[4],inactive
O=c1cccc2n1CC1CC2CN2CCCC[C@H]12 (some centres not stated),Potency,[2],inactive
same,outcome,[5],inactive
CN(C)C1C(=O)C(C(N)=O)=C(O)[C@@]2(O)C(=O)C3=C(O)c4c(O)cccc4[C@@](C)(O)C3[C@H](O)C12 (some centres not stated),outcome,[5],inactive
C=C[C@@H]1C[C@@]1(C)[C@@H](NP(=O)(c1ccccc1)c1ccccc1)c1ccccc1,outcome,[1],inactive
same,Potency,[3],inactive
CC1=CC(=O)C2=C(C)C[C@H](O)[C@H]3[C@H](C)C(=O)O[C@@H]3C12 (some centres not stated),outcome,[5],inactive
COC(=O)[C@]1(C)C[C@H]1[C@H](NP(=O)(c1ccccc1)c1ccccc1)c1ccccc1,outcome,[1],inactive
same,Potency,[3],inactive
COc1cc2c(cc1OC)-c1c(OC)c(OC)c(CO)c3c1C(C2)N(C)CC3 (configuration not stated),Potency,[2],31.6 µM (active)
same,Potency,[3],inactive
same,outcome,[5],inactive
COC(=O)[C@@]1(Cc2ccccc2)[C@H]2c3cc(C(=O)N(C)C)n(C)c3C[C@H]2CN1C(=O)c1ccccc1,outcome,[1],inactive
same,outcome,[4],inactive
C=CC(=O)OCC(CO)(COC(=O)C=C)COC(=O)C=C,Potency,[3],inactive
same,Potency,[6],3.16 µM (active)
same,Potency,[7],3.98 µM (active)
same,Potency,[8],3.16 µM (active)
same,Potency,[9],inactive
same,activation,[10],1.06%
same,Potency,[11],22.4 µM (active) and 20 µM (active)
same,Potency,[12],24.3 µM (active)
Cc1c(F)c(F)c(COC(=O)C2C(/C=C(\Cl)C(F)(F)F)C2(C)C)c(F)c1F (configuration not stated),Potency,[9],inactive
same,Potency,[13],inactive
same,activation,[10],0.0589%
same,activation,[14],9.43%
same,Potency,[15],inactive
same,activity change % (negative = inhibition),[16],16.3%
same,activation,[17],-3.24%
CCCCC(C#N)(Cn1cncn1)c1ccc(Cl)cc1 (configuration not stated),Potency,[9],inactive
same,activation,[14],-4.2% and -7.49%
same,Potency,[11],inactive
same,Potency,[15],inactive
same,activity change % (negative = inhibition),[16],6.16% and 3.62%
same,Potency,[12],inactive
c1cc[n+]2c(c1)-c1cccc[n+]1CC2,Potency,[9],inactive
same,activation,[14],1.75%
same,Potency,[11],inactive
same,Potency,[15],inactive
same,activity change % (negative = inhibition),[16],10.8%
same,Potency,[12],8.63 µM (active)
same,activation,[17],-2.74%
CC(C)C(=O)OCC(C)(C)C(OC(=O)C(C)C)C(C)C (configuration not stated),Potency,[9],inactive
same,activation,[14],-2.67%
same,Potency,[11],inactive
same,Potency,[15],inactive
same,activity change % (negative = inhibition),[16],4.21%
same,Potency,[12],inactive
same,activation,[17],-2.62%
Clc1ccc([C@]2(Cn3cncn3)C[C@H](Br)CO2)c(Cl)c1,Potency,[9],inactive
same,Potency,[13],inactive
same,activation,[10],0.21% and -0.946%
same,Potency,[11],inactive
same,Potency,[15],inactive
same,activity change % (negative = inhibition),[16],0.44%
same,Potency,[12],inactive
same,activation,[17],-1.6% and -1.96%
O=Nc1ccc(Nc2ccccc2)cc1,Potency,[3],inactive
same,Potency,[6],2.51 µM (active)
same,Potency,[7],6.31 µM (active)
same,Potency,[8],3.98 µM (active)
same,Potency,[9],5.01 µM (active)
same,activation,[10],15.6%
same,Potency,[12],54.5 µM (active)

# Reference: PubChem BioAssay (NCATS)
